Screening results (PubChem)
CHX counter: Cycloheximide Counterscreen for Small Molecule Inhibitors of Shiga Toxin; 300,000 tested, 12% active; max response, %; AID 2314, 2010; cell reporter, cycloheximide protein synthesis inhibition counterscreen; in the data active = max response mostly above about 13%, no sharp cut-off; inactive = mostly below about 14%; note: read at 38.3 µM for the half of the compounds with a filed dose
LASV entry inh: qHTS for Inhibitors of binding or entry into cells for Lassa Virus | 300,000 tested, 1.2% active | Lassa virus pseudotype entry inhibition, cell reporter | Potency, µM (series often up to 37.9 µM), actives largely listed as inhibitors; calls by dose curve; tested in HEK293 cells; note: nearly all actives have a fitted effect of over 50% in size
AMA1-RON2 inh: qHTS for Inhibitors of AMA1-RON; Towards Development of Antimalarial Drug Lead: Primary Screen. AID 720542, 2013. 360,000 tested, 0.2% active. AlphaScreen AMA1-biotinylated RON2 peptide binding. Plasmodium falciparum AMA1 (3D7) - RON2 peptide interaction. Potency, µM (titrated, usually from 58.2 µM), hits mostly inhibitors; active = well fitted inhibition curve with a large enough effect; inconclusive = small, poorly fitted or top-dose-only effect; inactive = no such curve, though single readings can be large or run the other way; note: nearly all actives have a fitted effect of over 45% in size
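AMA1 (3D7) with his tag at 25 nM final met compounds first, then biotinylated RON2 peptide at 25 nM; detection used donor plus acceptor beads, 10 µg/mL apiece, read by AlphaScreen after 30 min at room temperature.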
Shiga toxin inh: A qHTS for Small Molecule Inhibitors of Shiga Toxin; Vero cells, Shiga toxin protein synthesis inhibition reporter; AID 2315, 2010; inhibition, % at 38.7 µM; 290,000 tested, 9.2% active; in the data active = inhibition mostly above about 28%, no sharp cut-off; inactive = mostly below about 43%
Marburg entry inh: qHTS for inhibitors of binding or entry into cells for Marburg Virus; 300,000 tested, 1.8% active; Marburg virus pseudotyped entry inhibition, cell reporter; Potency, µM (top dose mostly 37.8 µM), actives largely listed as inhibitors; AID 540276, 2011; calls by dose curve; tested in HEK293 cells
A number is an active result; [ ] = remark or other dose. This excerpt belongs to a sample that is enriched for hits.

What do the screens show for `Cc1nnc2ccc(N3CCN(C)CC3)nn12`?
CHX counter: inactive; LASV entry inh: inactive; AMA1-RON2 inh: inactive; Shiga toxin inh: inactive; Marburg entry inh: inactive

How did Cc1ccc(N=Nc2c(O)ccc3n[nH]nc23)cc1 do in these assays?
CHX counter: 42; AMA1-RON2 inh: inactive; Shiga toxin inh: 103

What do the screens show for `CC(=O)N1N=C(c2cccnc2)OC1c1ccc(C(C)C)cc1` (centres undefined)?
CHX counter: inactive; LASV entry inh: inactive; AMA1-RON2 inh: inactive; Shiga toxin inh: inactive; Marburg entry inh: inconclusive

What do the screens show for `O=C(NCC(=O)N(c1ccc2c(c1)OCO2)C(C(=O)NC1CCCC1)c1ccncc1)c1ccco1` (centres undefined)?
CHX counter: inactive; LASV entry inh: inactive; AMA1-RON2 inh: 40µM; Shiga toxin inh: inactive; Marburg entry inh: inactive

How did O=C(CSc1nnc(COc2ccc(Cl)cc2Cl)o1)Nc1ccccn1 do in these assays?
CHX counter: 28.4; LASV entry inh: inactive; AMA1-RON2 inh: inactive; Shiga toxin inh: 60.2; Marburg entry inh: inactive

What do the screens show for `N/C(=N\NS(=O)(=O)c1ccccc1Cl)c1ccccn1`?
LASV entry inh: inactive; AMA1-RON2 inh: inactive; Marburg entry inh: inactive

What do the screens show for `COc1ccc2c(COC(=O)CC3Sc4ccccc4NC3=O)cc(=O)oc2c1` (centres undefined)?
CHX counter: 19.9; LASV entry inh: inconclusive; AMA1-RON2 inh: inactive; Shiga toxin inh: inactive; Marburg entry inh: inactive

Results for Clc1ccc(/C=C/c2ncc3ccccn23)cc1 ?
CHX counter: 32.6; LASV entry inh: inactive; AMA1-RON2 inh: inactive; Shiga toxin inh: 83.4; Marburg entry inh: inconclusive

Results for CC(=C/c1ccc(C(C)C)cc1)/C=N/NC(=O)Cn1nc(C)cc1C ?
CHX counter: 18; LASV entry inh: inactive; AMA1-RON2 inh: inactive; Shiga toxin inh: inactive; Marburg entry inh: inactive

Results for O=C(O)CSCc1nc2ccccc2[nH]1 ?
CHX counter: inactive; AMA1-RON2 inh: inactive; Shiga toxin inh: inactive

How did CSC1=NNC(c2ccc(C(C)(C)C)cc2)=NN1 do in these assays?
CHX counter: 33; AMA1-RON2 inh: inactive; Shiga toxin inh: 96

What do the screens show for `CCn1c(C)nc2cc(C(=O)NN=Cc3ccc([N+](=O)[O-])cc3)ccc21`?
LASV entry inh: inactive; AMA1-RON2 inh: inactive[11.6 µM]; Marburg entry inh: inactive

Results for O=C(/C=C/c1ccccc1[N+](=O)[O-])OCC(=O)N1CCN(c2ccccc2)CC1 ?
AMA1-RON2 inh: inactive

What do the screens show for `CCOC(=O)c1cccc(NC(=O)Nc2ccc(OCC)cc2)c1`?
CHX counter: 39; LASV entry inh: inconclusive; AMA1-RON2 inh: inactive; Shiga toxin inh: 108; Marburg entry inh: inconclusive

What do the screens show for `COc1ccc(NC(=O)c2oc3ccccc3c2NC(=O)c2cc3ccccc3o2)cc1`?
LASV entry inh: inactive; Marburg entry inh: inactive

What do the screens show for `CCOC(=O)C1(CCc2ccccc2)CCN(C(=O)C2CCOCC2)CC1`?
CHX counter: inactive; LASV entry inh: inactive; AMA1-RON2 inh: inactive; Shiga toxin inh: inactive; Marburg entry inh: inactive

How did Cc1cccc(NC(=O)Nc2cccc3ccccc23)c1 do in these assays?
CHX counter: inactive; AMA1-RON2 inh: inactive; Shiga toxin inh: inactive

Results for Cn1cc(Br)c(C(=O)N/N=C/c2cc3ccccc3nc2Cl)n1 ?
CHX counter: 15; AMA1-RON2 inh: inactive; Shiga toxin inh: 50

How did Cc1ccc(CCC(=O)Nc2ccc(CC(=O)O)cc2)o1 do in these assays?
CHX counter: inactive; LASV entry inh: inactive; AMA1-RON2 inh: inactive; Shiga toxin inh: inactive; Marburg entry inh: inactive

Results for Cn1c(=O)c2c(ncn2CCOC(=O)C(C)(C)Oc2ccc(Cl)cc2)n(C)c1=O ?
AMA1-RON2 inh: inactive

Results for CCOC(=O)N1CCN([N+]([O-])=NOc2cc(O/N=[N+](\[O-])N(C)C)c([N+](=O)[O-])cc2[N+](=O)[O-])CC1 ?
CHX counter: inactive; Shiga toxin inh: inactive

What do the screens show for `O=C(NCc1cccc(Cl)c1)c1cnc(N2CCCCC2)c2ccccc12`?
LASV entry inh: inactive

What do the screens show for `Cc1cc(N/N=C/c2ccccc2Cl)nc(NCc2ccccc2)n1`?
CHX counter: 28; LASV entry inh: inconclusive; AMA1-RON2 inh: inactive; Shiga toxin inh: inactive; Marburg entry inh: inconclusive

What do the screens show for `COc1ccccc1/C=C/C1(C(=O)NC2CCCC2)CC(=O)N1c1ccc(F)cc1` (centres undefined)?
CHX counter: inactive; LASV entry inh: 15µM; AMA1-RON2 inh: inactive; Shiga toxin inh: inactive; Marburg entry inh: 5.8µM

How did Cc1cc(=O)nc2c3ccccc3n(CC(=O)NCCC3=CCCCC3)n12 do in these assays?
CHX counter: 40.1; LASV entry inh: inactive; AMA1-RON2 inh: inactive; Shiga toxin inh: inactive; Marburg entry inh: inactive

Results for CCCn1cnc2cc(NCc3cccs3)ccc21 ?
CHX counter: 33; LASV entry inh: inactive; AMA1-RON2 inh: inactive; Shiga toxin inh: 106; Marburg entry inh: inactive

Results for Cc1cc(C)nc(N/N=C/c2ccccc2)n1 ?
CHX counter: inactive; LASV entry inh: inactive; AMA1-RON2 inh: inactive; Shiga toxin inh: inactive; Marburg entry inh: inactive

How did Cc1ccc(NCCC(=O)c2ccc(Cl)cc2)cc1C do in these assays?
CHX counter: inactive; LASV entry inh: inactive; AMA1-RON2 inh: inactive; Shiga toxin inh: inactive; Marburg entry inh: inactive

What do the screens show for `CC(C(=O)Nc1ccc(OCc2ccccc2)cc1)N1CCCC1` (centres undefined)?
CHX counter: 28; LASV entry inh: inactive; AMA1-RON2 inh: inactive; Shiga toxin inh: 33; Marburg entry inh: inconclusive

How did CCOC(=O)c1ccc(NC(=O)C(CC)Sc2nc3ncccc3o2)cc1 (centres undefined) do in these assays?
LASV entry inh: inactive

What do the screens show for `CN(C)CCCN1C(=O)c2cccc3cccc(c23)C1=O`?
CHX counter: inactive; LASV entry inh: inactive; AMA1-RON2 inh: inactive; Shiga toxin inh: inactive; Marburg entry inh: inconclusive

How did COc1ccccc1C(=O)Nc1ccc(S(=O)(=O)N2CCc3ccccc32)cc1 do in these assays?
CHX counter: inactive; LASV entry inh: inactive; AMA1-RON2 inh: inactive; Shiga toxin inh: inactive; Marburg entry inh: inconclusive

Results for CCCCOCCCNC(=O)C[C@@H]1C[C@@]2(C(=O)OCC)CCCC=C2N(Cc2ccc(Cl)cc2Cl)C1=O ?
AMA1-RON2 inh: inactive

How did O=C(CN1CCN(CC(=O)Nc2ccccc2Cl)CC1)Nc1ccc2c(c1)OCCO2 do in these assays?
CHX counter: inactive; LASV entry inh: inactive; AMA1-RON2 inh: inactive; Shiga toxin inh: inactive; Marburg entry inh: inconclusive

What do the screens show for `O=C(Cc1cccc(NC(=O)C2CCCN(C(=O)CCc3ccccc3)C2)c1)Nc1ccc(C(=O)N2CCCCC2)cc1` (centres undefined)?
AMA1-RON2 inh: inactive

Results for COc1ccc(NC(=O)C2(C)CCN2Cc2ccc(C(C)C)cc2)cc1OC (centres undefined) ?
AMA1-RON2 inh: inactive

Results for OCCC1CN(Cc2cccn2-c2ncccn2)CCN1CCc1ccccc1 (centres undefined) ?
CHX counter: inactive; LASV entry inh: inactive; AMA1-RON2 inh: inactive; Shiga toxin inh: inactive; Marburg entry inh: inactive

How did COc1ccc(NC2CCCN(C(=O)c3ccc(C)nc3)C2)cc1 (centres undefined) do in these assays?
CHX counter: inactive; LASV entry inh: inactive; AMA1-RON2 inh: inactive; Shiga toxin inh: inactive; Marburg entry inh: inactive
